# Inconclusive results are not listed. Entries that show only a call come without a potency. Calls of active or inactive are those of the source. Unless noted, the call rests on the fitted dose curve; in most records, active means well fitted curve in the direction sought with a large enough effect; inconclusive means small, poorly fitted or top-dose-only effect, or another doubt; inactive means no such curve, though single readings can be large; an effect the other way counts as inactive or inconclusive.
# Tests used:
# [1] = NCATS anti-infectives library activity on HEK293 viability as a counter-qHTS vs the C. elegans viability qHTS (AID 1745854);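 further: HEK293 cells exposed to compounds for 24 hr before the viability read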; further: potency means the concentration at half of the fitted maximal effect
# How it was run: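 Counter-screen for cytotoxicity: HEK293, 24 hr, 37C, compounds up to 41.7 uM final (a dilution series, 1:5). Readout CellTiter-Glo luminescence, 10 min RT. Digitonin control, 83.3 uM final.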
# [2] = biological target: Glutathione peroxidase 1 (Homo sapiens) (UniProt P07203); test: Primary qHTS Assay for Inhibitors of Recombinant Selenoprotein Glutathione Peroxidase 1 (GPX1) (AID 1845191); further: nearly all actives have a fitted effect of over 65% in size; further: potency means the concentration at half of the fitted maximal effect
# How it was run: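 GPX1 10 nM, GR 100 nM, GSH 1 mM, NADPH 0.5 mM, CHP 0.5 mM (final). 30-min cpd preincubation, RT. Ex340/Em450 read t=0, t=15 min.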
# [3] = Viability counterscreen for antagonist of constitutive androstane receptor (CAR) against the NCATS DSHEA and TCM libraries (AID 1794837);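 further: compound exposure lasted 24 h before viability reading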
# How it was run: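 HepG2-CYP2B6-hCAR cells, 2,500/well, were exposed 24 hr at 37C to substances together with 48 uM CITCO (final). Viability was read as CellTiter-Fluor fluorescence (Ex/Em 405/540 nm) after 1 hr.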
# [4] = Viability counterscreen for agonist of constitutive androstane receptor (CAR) against the NCATS DSHEA and TCM libraries (AID 1794838);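 further: HepG2 cells with CYP2B6 reporter and hCAR plus 0.75 µM PK11195 antagonist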
# How it was run: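 HepG2-CYP2B6-hCAR cells (2,500/well) treated 24 h at 37C with compounds plus 0.75 uM PK11195; viability read by CellTiter-Fluor fluorescence, Ex/Em 405/540 nm.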
# [5] = biological target: Nuclear receptor subfamily 1 group I member 3 (Homo sapiens) (UniProt Q14994); test: Primary qHTS for agonist of constitutive androstane receptor (CAR) against the NCATS DSHEA and TCM libraries (AID 1794839);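 further: HepG2 cells expressing human CAR with a CYP2B6 reporter plus PK11195 antagonist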
# How it was run: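 HepG2-CYP2B6-hCAR cells, 2,500/well, attached 5 h, then dosed with 0.75 µM PK11195 (final) for 24 h at 37 °C. Luciferase luminescence read (ONE-Glo); CellTiter-Fluor viability (Ex/Em 405/540 nm) in same wells; CITCO positive control.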
# [6] = HepG2 viability counterscreen (readout 2: ATP content) against the NCATS DSHEA and TCM libraries (AID 1794840)
# How it was run: (§1)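 HepG2 cells, 1,000/well, attached ~4 h, then exposed ~24 h at 37C to substances. Protease activity read by fluorescence of 25 uM GF-AFC (Ex/Em 380/510 nm) after 30 min; ATP then by CellTiter-Glo luminescence.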
# [7] = HepG2 viability counterscreen (readout 1: protease activity) against the NCATS DSHEA and TCM libraries (AID 1794841);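 further: cells exposed to compounds for about 24 h before the protease read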
# How it was run: as §1
# [8] = biological target: Nicotinamide N-methyltransferase (Homo sapiens) (UniProt P40261); test: Confirmatory Screen for Target Class Profiling of Small Molecule Inhibitors of Methyltransferases (AID 1745852); details: MTase-Glo luminescence, SAH detection, recombinant enzyme; measured here: NNMT max response; stronger effect = lower value
# [9] = biological target: Phenylethanolamine N-methyltransferase (Homo sapiens) (UniProt P11086); test: as above; details: MTase-Glo luminescence, SAH detection, recombinant enzyme; measured here: PNMT max response; stronger effect = lower value
# [10] = NCATS anti-infectives library activity on the primary C. elegans qHTS viability assay (AID 1745855; calls by dose curve; further: potency means the concentration at half of the fitted maximal effect)
# How it was run: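 GFP read-out by 488 nm laser cytometry at day 0, 3 and 7, gated on object perimeter, area and peak intensity, scored viability of PE254-GFP-FLuc worms exposed to compound in S medium with bacterial capsules at 21 °C.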
# Chain of Phenylethanolamine N-methyltransferase (Homo sapiens) (P11086 whole entry, looked up): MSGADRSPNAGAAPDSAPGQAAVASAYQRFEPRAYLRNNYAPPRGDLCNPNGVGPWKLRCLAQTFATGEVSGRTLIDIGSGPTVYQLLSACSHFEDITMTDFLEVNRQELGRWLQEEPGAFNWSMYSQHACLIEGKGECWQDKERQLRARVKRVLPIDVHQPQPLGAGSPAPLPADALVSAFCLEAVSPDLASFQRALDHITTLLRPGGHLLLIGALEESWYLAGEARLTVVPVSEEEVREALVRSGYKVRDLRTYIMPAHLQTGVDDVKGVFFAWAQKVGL
# Chain of Nicotinamide N-methyltransferase (Homo sapiens) (P40261 whole entry, looked up): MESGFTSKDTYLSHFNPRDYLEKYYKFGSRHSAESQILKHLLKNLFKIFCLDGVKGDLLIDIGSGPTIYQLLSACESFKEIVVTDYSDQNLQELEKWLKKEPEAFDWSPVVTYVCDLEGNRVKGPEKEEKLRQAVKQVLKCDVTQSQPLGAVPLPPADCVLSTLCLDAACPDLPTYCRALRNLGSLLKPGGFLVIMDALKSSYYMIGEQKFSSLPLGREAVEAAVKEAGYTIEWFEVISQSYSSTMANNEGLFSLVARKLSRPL
# Chain of Glutathione peroxidase 1 (Homo sapiens) (P07203 whole entry, looked up): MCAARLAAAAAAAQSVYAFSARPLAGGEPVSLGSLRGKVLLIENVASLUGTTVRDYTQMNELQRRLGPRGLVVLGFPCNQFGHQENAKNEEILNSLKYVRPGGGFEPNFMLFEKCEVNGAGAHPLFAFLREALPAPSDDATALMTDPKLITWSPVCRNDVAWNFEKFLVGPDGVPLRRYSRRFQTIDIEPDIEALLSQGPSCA
# Chain of Nuclear receptor subfamily 1 group I member 3 (Homo sapiens) (Q14994 whole entry, looked up): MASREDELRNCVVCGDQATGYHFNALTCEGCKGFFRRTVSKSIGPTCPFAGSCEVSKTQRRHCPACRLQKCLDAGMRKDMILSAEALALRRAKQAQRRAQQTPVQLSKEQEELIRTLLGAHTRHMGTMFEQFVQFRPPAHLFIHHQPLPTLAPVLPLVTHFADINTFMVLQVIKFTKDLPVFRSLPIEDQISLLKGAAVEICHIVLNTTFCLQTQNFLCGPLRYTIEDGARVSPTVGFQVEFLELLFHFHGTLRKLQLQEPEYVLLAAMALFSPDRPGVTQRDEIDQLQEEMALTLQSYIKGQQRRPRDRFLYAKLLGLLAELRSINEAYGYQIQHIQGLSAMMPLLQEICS
compound,measurement,setting,value
C[C@H](NC(=O)Cc1cc(F)cc(F)c1)C(=O)N[C@H](C(=O)OC(C)(C)C)c1ccccc1,Potency,[1],inactive
same,Potency,[2],inactive
c1cc(CN2CCCNCCNCCCNCC2)ccc1CN1CCCNCCNCCCNCC1,Potency,[1],inactive
same,Potency,[2],inactive
O=c1[nH]c(=O)n([C@H]2C[C@@H](O)[C@@H](CO)O2)cc1C=CBr,Potency,[1],inactive
COc1ccc(C(C)=O)c(O)c1,outcome,[3],inactive
same,outcome,[4],inactive
same,outcome,[5],inactive
same,outcome,[6],inactive
same,outcome,[7],inactive
Cc1cnc(Nc2ccc(CN3CCOCC3)cc2)nc1Nc1cccc(S(=O)(=O)NC(C)(C)C)c1,activity,[8],-43.5%
same,activity,[9],-4.34%
same,Potency,[2],inactive
CCOC(=O)[C@@H](N)Cc1ccc(-c2cc(O[C@H](c3ccc(Cl)cc3-n3ccc(C)n3)C(F)(F)F)nc(N)n2)cc1,activity,[8],-31.8%
same,activity,[9],-6.64%
Cn1cc(CNCC2CCN(c3ncc(C(=O)NO)cn3)CC2)c2ccccc21,Potency,[1],inactive
same,Potency,[2],inactive
N#Cc1c(C2CCNCC2)cc(-c2c(O)cccc2OCC2CC2)nc1N,activity,[8],-55.9%
same,activity,[9],-6.86%
same,Potency,[2],inactive
CC(C)C[C@H](NC(=O)[C@@H](NC(=O)c1cccc(-c2ccccc2)n1)[C@@H](C)O)B(O)O,Potency,[1],inactive
same,Potency,[10],2.05 µM (active)
same,Potency,[2],inactive
COc1cc2c(Nc3ccc(Cl)c(Cl)c3F)ncnc2cc1OCC1C[C@@H]2CN(C)C[C@H]2C1,activity,[8],-56.2%
same,activity,[9],-68.7%
CCCc1nc(C(C)(C)O)c(C(=O)O)n1Cc1ccc(-c2ccccc2-c2nn[nH]n2)cc1,Potency,[1],inactive
Cc1cc(O)c2c(c1)C(=O)c1cccc(O)c1C2=O,Potency,[1],inactive
same,Potency,[10],inactive
same,Potency,[2],8.17 µM (active)
CN(C)c1ccc(C(=O)NCCCCCCC(=O)NO)cc1,Potency,[1],inactive
same,Potency,[10],inactive
same,Potency,[2],inactive
Nc1ccc(C(=O)Nc2cccc(-c3nc(N4CCOCC4)c4oc5ncccc5c4n3)c2)cn1,Potency,[1],inactive
c1cc(N[C@@H]2CCNC2)nc(-c2cnc3ccc(-c4cn[nH]c4)cn23)c1,activity,[8],-7.42%
same,activity,[9],-12.3%
same,Potency,[2],inactive
C=C(C)[C@@H]1CC[C@]2(C(=O)O)CC[C@]3(C)[C@H](CC[C@@H]4[C@@]5(C)CC[C@H](O)C(C)(C)[C@@H]5CC[C@]43C)[C@@H]12,Potency,[1],inactive
same,outcome,[3],inactive
same,outcome,[5],inactive
same,outcome,[6],inactive
same,outcome,[7],inactive
same,Potency,[2],inactive
c1ccc2c(Oc3nc(Nc4ccc(N5CCOCC5)cc4)c4ncn(C5CCCCC5)c4n3)cccc2c1,activity,[8],-22.9%
same,activity,[9],-3.02%
same,Potency,[2],inactive
Nc1ccn(C[C@@H](CO)OCP(=O)(O)O)c(=O)n1,"activity change, negative = cytotoxicity",[1],2.29% [at 8.35 µM] (inactive)
CN1CCc2c(c3ccccc3n2Cc2ccc(C(=O)NO)cc2)C1,activity,[8],-7.28%
same,activity,[9],-22.2%
same,Potency,[2],inactive
C[C@H](NCc1ccc(OCc2cccc(F)c2)cc1)C(N)=O,Potency,[1],inactive
same,Potency,[2],inactive
CCOC(=O)C=C[C@H](C[C@@H]1CCNC1=O)NC(=O)[C@@H](CC(=O)[C@@H](NC(=O)c1cc(C)on1)C(C)C)Cc1ccc(F)cc1,Potency,[1],inactive
same,Potency,[2],inactive
O=C1c2cccc(O)c2C(=O)c2c(O)cc(CO)cc21,Potency,[1],inactive
same,Potency,[2],4.09 µM (active)
c1ccc(CNc2nc(NCc3ccccc3)c3ccccc3n2)cc1,Potency,[1],22.4 µM (active)
same,Potency,[2],inactive
Cn1cc(-c2cnn3c(N)c(Br)c([C@H]4CCCNC4)nc23)cn1,activity,[8],-6.14%
same,activity,[9],-78.4%
same,Potency,[2],inactive

# Source: PubChem BioAssay (NCATS)
